High-throughput results deposited in PubChem BioAssay by The Scripps Research Institute Molecular Screening Center.
DAX1 inh-1 – blocks DAX1 repression of SF-1 activated StAR promoter; HEK293T StAR-luciferase reporter, SF-1/DAX-1 repression relief; inhibition, % at 6.8 µM; hit rate 1.1% among 370,000;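 active = inhibition above the mean over all tested compounds plus 3 SD, cut at about 3.6% in these data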;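 note: 0% = DAX-1 cells with DMSO and 100% = cells lacking DAX-1 with DMSO; higher inhibition means more luminescence from relief of DAX-1 repression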
hcDAF-12 act – activates DAF-12 receptor from parasite H. contortus; activation, % at 6.8 µM; HEK293 hcDAF-12 lit1-tk-luc reporter, luminescence; 0% DMSO, 100% Δ7-dafachronic acid; AID 652067; hit rate 1.4% among 370,000;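 active = activation above the mean of all tested compounds plus 3 SD, cut at about 5.5% in these data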;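 note: 100% = response to 3 µM Δ7-dafachronic acid high control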
hgDAF12 agonist – activates the H. glycines DAF-12 receptor ligand-binding domain | activation, % at 6.8 µM | HEK293 GAL4-hgDAF12 UAS-luciferase reporter, agonist luminescence; normalized to butyrate control | AID 687014 | hit rate 1.8% among 370,000;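 active = activation above a cutoff set at the mean of all screened compounds plus 3 SD, cut at about 10% in these data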;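 note: 0% = DMSO wells and 100% = sodium butyrate wells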
DAX1 inh-2 – inhibitors of human orphan nuclear receptor DAX1 (NR0B1). hit rate 0.99% among 340,000. inhibition, % at 6.75 µM. HEK293 Gal4-DAX1 luciferase reporter, luminescence;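 active = inhibition above the mean over all tested compounds plus 3 SD, cut at about 4.2% in these data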;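 note: 0% = DAX1-transfected cells with DMSO and 100% = empty-vector control cells with DMSO; inhibition shows as a rise in luminescence from relieved DAX1 repression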
Target sequence (P51843 207-470 limits assumed): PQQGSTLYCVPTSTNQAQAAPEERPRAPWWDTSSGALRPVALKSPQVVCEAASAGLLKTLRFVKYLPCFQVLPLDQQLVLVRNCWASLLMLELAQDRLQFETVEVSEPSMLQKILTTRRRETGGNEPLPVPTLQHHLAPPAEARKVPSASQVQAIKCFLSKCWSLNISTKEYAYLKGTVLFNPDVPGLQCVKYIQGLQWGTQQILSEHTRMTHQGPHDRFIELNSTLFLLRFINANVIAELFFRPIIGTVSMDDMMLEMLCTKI
SMARCA2 act – SMARCA2 function activation, primary screen. activation, % at 9.1 µM. hit rate 1% among 370,000. MG213 cells, MMTV-luciferase reporter, dexamethasone, overnight; in the data active = activation above about 7.8%;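 note: 0% = vehicle wells and 100% = reference activator wells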
ssDAF-12 act – activators of S. stercoralis DAF-12 nuclear receptor | HEK293 ssDAF-12/GRIP1 lit1-tk-luc reporter, luminescence; % of 3 µM dafachronic acid response | activation, % at 6.8 µM | hit rate 1% among 370,000;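 active = activation above the mean over all tested compounds plus 3 SD, cut at about 0.9% in these data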;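 note: 0% = DMSO-only wells and 100% = 3 µM delta7-dafachronic acid wells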
An asterisk follows results filed as active. Rows were chosen to be rich in hits. Some 4.8% of all compounds tested hit in one or more screens of this group.

For COc1cc(C)c(C(=O)Oc2cc(C)c(C(=O)O)c(O)c2C)c(OC)c1C the results were DAX1 inh-1 -2, hcDAF-12 act 0, hgDAF12 agonist 3, DAX1 inh-2 4.3*, SMARCA2 act 4 and ssDAF-12 act -1.
Screening COc1ccc(OC)c(C(=O)CSc2nnc(SCc3cccc4ccccc34)s2)c1 returned DAX1 inh-1 0, hcDAF-12 act -1, hgDAF12 agonist -1, SMARCA2 act 1 and ssDAF-12 act -2.
O=c1[nH]c(-c2ccco2)nc2sc3c(c12)CCCC3 was read as DAX1 inh-1 3, hcDAF-12 act 2, hgDAF12 agonist 13*, DAX1 inh-2 2, SMARCA2 act 2 and ssDAF-12 act 1.
CC(C)(C)OC(=O)NC1CCN(c2nc(-c3ccc(Br)cc3)cs2)CC1 was read as hcDAF-12 act -4, hgDAF12 agonist -2 and ssDAF-12 act -2.
`O=c1cc(N2CCN(c3ccnc4cc(Cl)ccc34)CC2)[nH]c(=O)n1C1CCCCC1` gave hcDAF-12 act -5, hgDAF12 agonist -5 and ssDAF-12 act -3.
`O=C(NC1CCCC1)C1C(c2ccc(C(F)(F)F)cc2)=Nc2ccccc2N1C(=O)c1ccco1` (stereo not drawn) gave DAX1 inh-1 1, hcDAF-12 act 5.6*, hgDAF12 agonist 6, SMARCA2 act 3 and ssDAF-12 act 0.
Screening Cc1ccc(S(=O)(=O)NC(=NCC(=O)O)c2ccccc2)cc1 returned DAX1 inh-1 0, hcDAF-12 act -1, hgDAF12 agonist -4, DAX1 inh-2 1, SMARCA2 act 0 and ssDAF-12 act 1.1*.
For COC(=O)c1ccc(CN2C(=O)[C@]3(OCCC=C[C@H]3C)c3cc(OC)ccc32)cc1 the results were DAX1 inh-1 2, hcDAF-12 act 1, hgDAF12 agonist -1, SMARCA2 act -4 and ssDAF-12 act -1.
Screening O=C(Nc1c(-c2ccc(C(F)(F)F)cc2)nc2ncccn12)C1CC1 returned DAX1 inh-1 1, hcDAF-12 act -1, hgDAF12 agonist 3, SMARCA2 act -4 and ssDAF-12 act -1.
Screening O=C(NC1CCCCC1)C(CCc1ccccc1)N1CCOCC1 (stereo not drawn) returned DAX1 inh-1 1, hcDAF-12 act 0, hgDAF12 agonist 12*, SMARCA2 act -3 and ssDAF-12 act 0.
CCOC(=O)N1CCC(=NNC(=O)c2ccccc2F)CC1 was read as DAX1 inh-1 1, hcDAF-12 act 3, hgDAF12 agonist 9, DAX1 inh-2 3, SMARCA2 act 11* and ssDAF-12 act -1.
For O=S1(=O)c2c(NCc3ccco3)cccc2Oc2ccccc2CN1Cc1cn(Cc2ccc(C(F)(F)F)cc2)nn1 the results were DAX1 inh-1 1, hcDAF-12 act -2, hgDAF12 agonist -2, SMARCA2 act -4 and ssDAF-12 act -1.
`Cc1ccccc1/C=C1\CCCc2ccccc2C1=O` gave DAX1 inh-1 3, hcDAF-12 act 4, hgDAF12 agonist 10, DAX1 inh-2 6.0*, SMARCA2 act 4 and ssDAF-12 act 1.
Screening Cc1cc(C(=O)N/N=C/c2ccncc2)c(C)o1 returned DAX1 inh-1 0, hcDAF-12 act -1, hgDAF12 agonist 1, DAX1 inh-2 4.8*, SMARCA2 act 2 and ssDAF-12 act -1.
Screening Cc1cc(C)nc(NC(=O)CSc2nn(-c3ccccc3)c(=S)s2)n1 returned DAX1 inh-1 1, hcDAF-12 act -1, hgDAF12 agonist 0, DAX1 inh-2 9.1*, SMARCA2 act -4 and ssDAF-12 act -1.
Screening COc1ccc2[nH]c(C(=O)Nc3ccc(C)c(F)c3)cc2c1 returned DAX1 inh-1 0, hcDAF-12 act -1, hgDAF12 agonist 3, DAX1 inh-2 1, SMARCA2 act 4 and ssDAF-12 act 0.
CC(C)NC(=O)C1C(c2ccc(C(F)(F)F)cc2)=Nc2ccccc2N1C(=O)c1cccc2ccccc12 (stereo not drawn) was read as DAX1 inh-1 1, hcDAF-12 act 5, hgDAF12 agonist 9, SMARCA2 act 1 and ssDAF-12 act 1.1*.
`CC(=O)Nc1ccc(NC(=O)C(=O)c2cn(CC(=O)N3CCCCC3)c3ccccc23)cc1` gave DAX1 inh-1 -1, hcDAF-12 act -1, hgDAF12 agonist -2, DAX1 inh-2 -1, SMARCA2 act -3 and ssDAF-12 act -1.
For CC(=O)Nc1ccc(S(=O)(=O)N2CCC(c3nc4ccc(C)cc4[nH]3)CC2)cc1 the results were DAX1 inh-1 0, hcDAF-12 act -1, hgDAF12 agonist 0, DAX1 inh-2 4.4*, SMARCA2 act -3 and ssDAF-12 act -2.
Screening Cc1nc2ccc([N+](=O)[O-])cc2nc1C returned DAX1 inh-1 1, hcDAF-12 act -1, hgDAF12 agonist -2, DAX1 inh-2 2, SMARCA2 act -2 and ssDAF-12 act -1.
O=C(OC12CCCN(C1)/C(=C/c1ccc(Cl)cc1)C2)c1ccc(F)cc1 (stereo not drawn) was read as DAX1 inh-1 0, hcDAF-12 act 3, hgDAF12 agonist -3, SMARCA2 act -3 and ssDAF-12 act -1.
For O=C(N=Nc1c(O)[nH]c2ccccc12)c1ccc2c(c1)OCO2 the results were DAX1 inh-1 3, hcDAF-12 act 5, hgDAF12 agonist 13*, DAX1 inh-2 0, SMARCA2 act 6 and ssDAF-12 act 0.
Screening CN(C)CCN(C(=O)c1ccc(S(=O)(=O)N(C)c2ccccc2)cc1)c1nc2ccc(Cl)cc2s1 returned DAX1 inh-1 3, hcDAF-12 act 2, hgDAF12 agonist 5, DAX1 inh-2 0, SMARCA2 act 14* and ssDAF-12 act 0.
`CCOc1ccccc1NC(=O)Nc1ccc2c(c1)CCC2` gave DAX1 inh-1 3.6*, hcDAF-12 act -1, hgDAF12 agonist 4, DAX1 inh-2 1, SMARCA2 act 1 and ssDAF-12 act -1.
Cc1ccc(S(=O)(=O)Nc2nc3ccccc3nc2NCC2CCCO2)cc1C (stereo not drawn) was read as DAX1 inh-1 0, hcDAF-12 act -2, hgDAF12 agonist 0, DAX1 inh-2 4.5*, SMARCA2 act -1 and ssDAF-12 act -2.
`CC(/C=C/C=C/c1ccccc1)=N\NC(=O)c1cccnc1` gave DAX1 inh-1 -1, hcDAF-12 act 0, hgDAF12 agonist 6, DAX1 inh-2 4.5*, SMARCA2 act -4 and ssDAF-12 act -1.
For COc1ccc(N=C2C(=Nc3ccc(OC)cc3)N(c3ccc(N(C)C)cc3)C(=S)N2c2ccc(OC)cc2)cc1 the results were DAX1 inh-1 0, hcDAF-12 act -1, hgDAF12 agonist 1, DAX1 inh-2 -2, SMARCA2 act 2 and ssDAF-12 act -2.
`c1ccc(-c2nc(-c3ccncc3)no2)cc1` gave DAX1 inh-1 0, hcDAF-12 act 2, hgDAF12 agonist 8, DAX1 inh-2 3, SMARCA2 act 7 and ssDAF-12 act -1.
